Test results from paper PMC4336329 (PLoS ONE, 2015).
Among all 310,000 compounds or so, about 14,000 (4.5%) showed an effect of 50% or more. Effects have a minus sign here. For the sample, strong results were picked, then their nearest neighbours and some compounds at random.

What follows are compounds tested against human ether-à-go-go-related gene (hERG) potassium channel (human, UniProt Q12809) (assay: primary screen, population patch clamp on CHO cells stably expressing hERG; higher = less effect of the substance).
Chain of human ether-à-go-go-related gene (hERG) potassium channel (Q12809 whole entry, looked up): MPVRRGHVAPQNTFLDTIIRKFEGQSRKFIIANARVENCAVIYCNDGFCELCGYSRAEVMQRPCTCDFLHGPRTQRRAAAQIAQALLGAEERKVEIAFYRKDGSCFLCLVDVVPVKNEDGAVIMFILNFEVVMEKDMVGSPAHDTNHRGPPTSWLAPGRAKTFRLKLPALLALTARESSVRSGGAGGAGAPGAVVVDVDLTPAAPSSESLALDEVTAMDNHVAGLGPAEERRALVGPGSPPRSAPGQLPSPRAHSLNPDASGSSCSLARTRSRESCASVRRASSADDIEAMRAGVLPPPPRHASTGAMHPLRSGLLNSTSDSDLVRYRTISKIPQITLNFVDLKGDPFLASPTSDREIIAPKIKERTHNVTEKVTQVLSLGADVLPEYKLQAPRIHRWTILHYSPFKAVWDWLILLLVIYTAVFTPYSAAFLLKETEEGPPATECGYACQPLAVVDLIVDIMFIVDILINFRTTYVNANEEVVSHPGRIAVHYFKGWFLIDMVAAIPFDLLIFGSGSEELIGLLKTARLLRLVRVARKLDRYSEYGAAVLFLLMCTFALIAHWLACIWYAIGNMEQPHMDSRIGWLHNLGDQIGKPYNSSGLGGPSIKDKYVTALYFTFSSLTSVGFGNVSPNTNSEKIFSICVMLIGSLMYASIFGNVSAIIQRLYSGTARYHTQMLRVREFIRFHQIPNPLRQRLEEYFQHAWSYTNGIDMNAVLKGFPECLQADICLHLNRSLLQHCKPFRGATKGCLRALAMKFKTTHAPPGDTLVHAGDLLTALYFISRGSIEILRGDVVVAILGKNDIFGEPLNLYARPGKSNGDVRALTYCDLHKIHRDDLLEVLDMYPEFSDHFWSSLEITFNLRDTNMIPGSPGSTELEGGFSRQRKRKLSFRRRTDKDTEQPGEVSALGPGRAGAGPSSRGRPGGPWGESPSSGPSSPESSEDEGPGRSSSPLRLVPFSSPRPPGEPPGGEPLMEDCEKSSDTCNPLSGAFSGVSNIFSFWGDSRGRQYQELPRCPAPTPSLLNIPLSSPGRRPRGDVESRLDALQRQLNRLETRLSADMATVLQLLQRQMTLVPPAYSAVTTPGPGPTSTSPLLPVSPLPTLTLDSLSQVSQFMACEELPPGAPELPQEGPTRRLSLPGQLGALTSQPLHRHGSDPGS
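Note: peak tail current of the secondary pulse compared with the same well before compound.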

Row | SMILES | hERG current change (%, negative = inhibition) at 10uM
1 | CC(C)Cn1c(N)c(C(=O)COC(=O)[C@H](C)NC(=O)c2ccccc2Cl)c(=O)n(C)c1=O | -53.1%
2 | COc1cc(NC(=O)c2cccnc2SC)cc(OC)c1 | 10.2%
3 | Cc1ccc(CN2CC(C(=O)Nc3ccc(S(=O)(=O)Nc4cc(C)nc(C)n4)cc3)CC2=O)cc1 (stereo not shown) | 15.6%
4 | COc1ccc(NC(=O)CSc2nc3c(sc4ccccc43)c(=O)n2CCCN2CCCC2)cc1 | -30.8%
5 | CCOCCn1c(C(C)O)nc2ccccc21 (stereo not shown) | 11.7%
6 | O=S(=O)(c1cccs1)N1CCC(CO)(Cc2ccc(Cl)cc2)CC1 | -7.74%
7 | CC(C)c1csc(CN2CCCC(CCC(=O)NCc3ccccc3F)C2)n1 (stereo not shown) | -34.3%
8 | CCN(CC)CCOCCOc1ccc(Cl)c2ccccc12 | -68%
9 | Fc1ccc(N2CCN(Cc3nnc(-c4ccccc4)o3)CC2)cc1 | -11.9%
10 | COC(=O)/C(=N/Nc1ccccc1C)Sc1nnc(C(O)c2ccccc2)n1-c1ccccc1 (stereo not shown) | 13.3%
11 | O=C(NCCc1ccc(Cl)cc1)c1nnc(Cc2ccc(Cl)cc2)o1 | 10.1%
12 | Nc1ccc(N2CCOCC2)c(Cl)c1 | 1.49%
13 | COc1cccc(NC(=O)c2ccccc2N2C(=O)C3C4C=CC(C4)C3C2=O)c1 (stereo not shown) | -1.23%
14 | COCCNC(=O)COc1ccc(Br)cc1Cl | 10.4%
15 | Cc1cc(C)n(-c2cc(N3CCN(C(=O)c4ccccc4C)CC3)ccc2[N+](=O)[O-])n1 | -52.7%
16 | O=C(N/N=C/c1ccco1)c1ccccc1OCc1ccc(Br)cc1 | -8.69%
17 | CCOC(=O)c1ccc2nc(C)cc(Nc3cccc(C(=O)O)c3)c2c1 | 5.41%
18 | O=C(c1ccc(F)cc1)C1CCN(C(=O)c2ccc(F)cc2)CC1 | -22.7%
19 | COc1ccc(C(=O)N2CCN(c3cccc(Cl)c3)CC2)cc1S(=O)(=O)NC1CC1 | -63.5%
20 | CC(=O)NC(Cc1ccc(F)c(F)c1)C(=O)NC1CCN(c2nnnn2-c2ccccc2)CC1 (stereo not shown) | -54.6%
21 | COc1ccc(C(=O)CNc2ccccc2Br)cc1 | 18.8%
22 | COc1cccc(-c2cccc(NC(=O)C3CCN(Cc4cccc(C)n4)CC3)c2)c1 | -80.1%
23 | COc1ccc(CNC(=O)[C@@H](NC(=O)C2CCN(C(=O)[C@@H]3CCCN3C(=O)OC(C)(C)C)CC2)C(C)C)cc1 | -9.4%
24 | Cc1ccccc1C(=O)NC(=S)Nc1ccc(S(=O)(=O)N2CCOCC2)cc1 | -40%
25 | CC(C)n1nnc2ccccc2c1=O | 10%
26 | COc1cc2c(=O)n(Cc3ccccc3)c(=O)n(CC(=O)NCCc3ccccc3)c2cc1OC | 0.36%
27 | COc1ccc(CCN(C)Cc2ccc(OC)c(OCc3ccccc3)c2)cc1OC | -81.6%
28 | Nc1cc(Cl)cc(C(=O)O)c1Cl | 15.9%

Row | SMILES | hERG current change (%, negative = inhibition) at 10uM
29 | O=C(Nc1cccc(S(=O)(=O)N2CCCCC2)c1)c1ccc([N+](=O)[O-])o1 | -51.4%
30 | O=C(C[n+]1ccccc1)Nc1c(Cl)cc(Cl)cc1Cl.[Cl-] | 13.1%
31 | CCOC(=O)c1sc(NC(=O)CSc2nnc(-c3ccc(OC)cc3)n2CCOC)nc1C | -27.3%
32 | COc1ccc(C(CCN2CCCCC2)c2c(O)cc(OC)cc2OC)cc1 (stereo not shown) | -75.2%
33 | O=C(NCc1ccccc1F)c1cccc(S(=O)(=O)N2CCCCCC2)c1 | 7.87%
34 | C=CCn1c(SCC(=O)Nc2cc(C)ccc2C)nnc1-c1cnccn1 | -14.4%
35 | Cc1ncc(CN2CCCC(C(=O)Nc3ccc(-c4ccco4)cc3)C2)cn1 (stereo not shown) | -11.5%
36 | Cc1ccc(-c2csc(NC(=O)c3ccco3)n2)cc1C | -15.6%
37 | CCOC(=O)C1CCN(C(=O)CCNS(=O)(=O)c2ccc3c(c2)CCN3C(=O)CC)CC1 | 7.82%
38 | COc1ccccc1NC(=O)COc1cc(Br)c(CNCCCN2CCOCC2)cc1OC | -54.6%
39 | O=C(Cc1ccc(Cl)cc1)Nc1ccc(C(=O)N2CCCCC2)cc1 | 14.5%
40 | CCCCCCC(=O)N/N=C/c1c(O)n(C2CC2)c(=S)[nH]c1=O | -4.67%
41 | O=C(Cn1cnc(S(=O)(=O)N2CCCCC2)c1)NCc1ccco1 | 8.34%
42 | O=C(N/N=C/c1cccnc1)c1ccc(CN2c3cccc4cccc(c34)S2(=O)=O)cc1 | 5.22%
43 | CCOC(=O)C1CCN(C(=O)Cn2cnc3sc(C)c(S(=O)(=O)N4CCCCC4)c3c2=O)CC1 | -35.5%
44 | O=C1NC(=NCc2ccccc2)S/C1=C\c1ccccc1 | 23.8%
45 | N#Cc1ccc(CN2CCN(C(=O)CNS(=O)(=O)c3ccc4c(c3)OCCCO4)CC2)cc1 | -20.8%
46 | O=C(c1ccc2c(c1)OCO2)C1CCCN(C(=O)Nc2ccc(F)cc2F)C1 (stereo not shown) | -30%
47 | Cc1ccc2nc(SCC(=O)NCc3ccco3)[nH]c2c1 | -0.695%
48 | O=C(O)c1cc(-c2ccc(Cl)cc2)n(-c2cccc(Cl)c2)n1 | 23.4%
49 | CC(NC(=O)COc1ccc(S(=O)(=O)N2CCOCC2)cc1)c1ccccc1 (stereo not shown) | -4.63%
50 | N#CC(CCN1CCOCC1)(c1ccccc1)c1ccccc1 | -20.8%
51 | COc1ccc(N2CCN(C(=O)c3cc(=O)c4cc(C)c(C)cc4o3)CC2)cc1 | 0.819%
52 | O=[N+]([O-])c1ccc(CN2CCC(Cc3ccccc3)CC2)cc1 | -55.1%
53 | CC(Sc1nncn1C)C(=O)NCc1ccc2c(c1)OCO2 (stereo not shown) | 34.9%
54 | CCOc1cc(C(=O)N(C)CC(=O)Nc2cccc(F)c2)ccc1OCC(=O)N1CCCCC1 | -14.1%
55 | O=C(CC1C(=O)NCCN1C(=O)c1ccc([N+](=O)[O-])cc1)Nc1cccc(Cl)c1 (stereo not shown) | -40.4%
